# Test results reported in PubChem BioAssay (NCATS).
# Inconclusive results are not listed. Values without a mark were called inactive. Activity calls are given as the source filed them. The call rests on the fitted dose curve; in most records, active means well fitted inhibition curve with a large enough effect; inconclusive means small, poorly fitted or top-dose-only effect; inactive means flat fitted curve, though single readings scatter.
# Test system: Zika virus NS2B-NS3 protease
# Experiment: Primary screen GU AMC qHTS for Zika virus inhibitors (AID 1347154);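 further: 0% = no-inhibitor control and -100% = no-enzyme control; nearly all actives have a fitted effect of over 70% in size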
# Conditions: Zika NS2B-NS3 unlinked protease, AMC fluorogenic substrate; series mostly up to 54.1 µM; activity change, negative = inhibition: at the top concentration
# How it was run: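 Unlinked Zika NS2B hydrophilic domain–NS3 protease complex at 25 nM in 10 mM Tris-HCl pH 8.0, 0.01% Tween 20, with an AMC peptide substrate. Fluorescence change (340/450 nm) over 15 min at room temperature, normalized to controls, fitted to 4-parameter Hill.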
Structure (SMILES),"activity change, negative = inhibition",Potency
Nc1nc(Nc2ccc(S(N)(=O)=O)cc2)nn1C(=O)c1c(F)cccc1F,-14.6%,
Cn1c(CNc2ccc(C(=N)N)cc2)nc2cc(C(=O)N(CCC(=O)O)c3ccccn3)ccc21,5.81% [at 25.8 µM],
c1cc(-c2cnn3cc(-c4ccc(OCCN5CCCCC5)cc4)cnc23)ccn1,-21.5%,
Nc1ccc(S(=O)(=O)Nc2ncccn2)cc1,10%,
CCCNC(=O)Nc1ccc(Oc2ncnc3cc(OC)c(OC)cc23)cc1Cl,0.486%,
O=C(O)CO.[NH2-].[NH2-].[Pt+2],13.1%,
CN1c2cc(O)c(N=NC(N)=O)cc2CC1S(=O)(=O)O (configuration not stated),-9.69%,
COc1cc2c(Nc3ccc(NC(=O)c4ccccc4)cc3)ncnc2cc1OCCCN1CCOCC1,,inactive
O=C(O)c1ccc2c(c1)nc(Nc1cccc(Cl)c1)c1ccncc12,3.46%,
O=C(c1ccc(Nc2nccc(-c3cc4ccccc4s3)n2)cc1)N1CCC(N2CCCC2)CC1,-9.41%,
C[C@@H]1CN(CC(=O)Nc2ccc3c(c2)Cc2cccc(-c4cc(=O)cc(N5CCOCC5)o4)c2S3)C[C@H](C)O1,2.7%,
CC1COC2(CCN(c3nc(=O)c4cc(C(F)(F)F)cc([N+](=O)[O-])c4s3)CC2)O1 (configuration not stated),9.1%,
Clc1cccc(-n2nnnc2NCc2ccccc2Oc2ccccn2)c1Cl,9.78%,
c1nc2nc(Nc3ccc(N4CCOCC4)cc3)nc(NC3CCCCC3)c2[nH]1,-11.2%,
Cc1ccc(CN2CCNCC2)cc1NC(=O)CNc1ccc(F)c(F)c1,18.1%,
CS(=O)(=O)c1ccc(-c2cnc(N)c(C(=O)Nc3ccccc3)n2)cc1,762%,
CC1(C)CC(=O)c2c(C(F)(F)F)nn(-c3ccc(C(N)=O)c(NC4CCC(OC(=O)CN)CC4)c3)c2C1 (configuration not stated),-13.7%,
